PubChem BioAssay (NCI)
Compounds without any hit were thinned out: in the full panel of roughly 83,000, 20% have a hit.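 Results are percent growth after 48 hours of single-concentration exposure. 100 means growth as in untreated cells, lower positive values show inhibition; negative values down to -100 show cell death.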 Active and inactive are the calls of the source. The calls were made as follows: active = growth percent below 10; inactive = the rest.

Key:
Assay in all cases: NCI-60 one-dose screen, 48 h (100 = growth as untreated, 0 = no growth, -100 = all killed)
[1] = tested on: NCI-H23 lung; conditions: 10 µM unless noted
[2] = tested on: NCI-H226 lung; conditions: 10 µM unless noted
[3] = tested on: NCI-H322M lung; conditions: 10 µM unless noted
[4] = tested on: HOP-62 NSCLC; conditions: 10 µM unless noted
[5] = tested on: NCI-H460 lung; conditions: 10 µM unless noted
[6] = tested on: HOP-92 NSCLC; conditions: 10 µM unless noted
[7] = tested on: NCI-H522 lung; conditions: 10 µM
[8] = tested on: 786-0 renal; conditions: 10 µM unless noted
[9] = tested on: COLO 205 colon; conditions: 10 µM unless noted
[10] = tested on: DU-145 prostate; conditions: 10 µM unless noted
[11] = tested on: K-562 leukemia; conditions: 10 µM unless noted
[12] = tested on: MALME-3M melanoma; conditions: 10 µM unless noted
[13] = tested on: MDA-MB-231 breast; conditions: 10 µM unless noted
[14] = tested on: SF-268 CNS; conditions: 10 µM unless noted
[15] = tested on: SF-295 CNS; conditions: 10 µM unless noted
[16] = tested on: SF-539 CNS; conditions: 10 µM unless noted
[17] = tested on: UACC-257 melanoma; conditions: 10 µM unless noted
[18] = tested on: M14 melanoma; conditions: 10 µM unless noted
[19] = tested on: RXF 393 renal; conditions: 10 µM unless noted

Measured: growth

COc1ccc2cc(-c3nc4ccccc4[nH]3)c(=O)oc2c1
inactive: [1] 93.1% | [2] 97.5% | [3] 96.3% | [4] 93.9% | [5] 101% | [6] 80.3% | [7] 88.7% | [8] 98% | [9] 119% | [10] 114% | [11] 96.8% | [12] 103% | [13] 104% | [14] 110% | [15] 105% | [16] 98.8% | [17] 45.9% | [18] 93.7%

O=C1/C(=C/c2ccccc2O)C(=S)SN1Cc1ccco1
inactive: [1] 105% | [2] 103% | [3] 90.3% | [4] 92.7% | [5] 106% | [6] 97.7% | [7] 83.2% | [8] 103% | [9] 113% | [10] 103% | [11] 46.4% | [12] 106% | [13] 108% | [14] 105% | [15] 94.3% | [16] 97.4% | [17] 99.1% | [18] 99.8%

COC(=O)c1c(NC(=O)CSc2nnnn2-c2ccc(OC)cc2)sc(C)c1C
inactive: [1] 76.7% | [2] 79.4% | [3] 100% | [4] 99.3% | [5] 106% | [6] 75.1% | [7] 91.1% | [8] 107% | [9] 105% | [10] 108% | [11] 81.5% | [12] 104% | [13] 76.5% | [14] 93.5% | [15] 156% | [16] 98.3% | [17] 16.8% | [18] 95.8%

COc1cc(/C=N/NC(=O)c2ccc(C(F)(F)F)nc2Nc2ccc(Cl)cc2C)ccc1O
inactive: [1] 47.9% | [2] 39.6% | [3] 25.5% | [5] 24.5% | [6] 40% | [7] 44.6% | [9] 51.8% | [11] 15.2% | [12] 15.1% | [13] 53.1% | [14] 34.9% | [16] 30.4% | [17] 57.2% | [18] 50.9%
active: [4] 9.04% | [8] 4.66% | [15] 7.59%

CCOC(=O)CCC(=O)O[C@H]1[C@H](O[C@@H]2[C@@H](C)[C@H](O[C@H]3C[C@@](C)(OC)[C@@H](O)[C@H](C)O3)[C@@H](C)C(=O)O[C@H](CC)[C@@](C)(O)[C@H](O)[C@@H](C)C(=O)[C@H](C)C[C@@]2(C)O)O[C@H](C)C[C@@H]1N(C)C
inactive: [1] 99.6% | [2] 97.2% | [3] 90.2% | [4] 94.6% | [5] 119% | [6] 102% | [7] 92.6% | [8] 98.2% | [9] 109% | [10] 119% | [12] 99.4% | [13] 106% | [19] 110% | [14] 115% | [15] 104% | [16] 101% | [17] 113% | [18] 97.2%

Cc1cc2ccccn2c1C(=O)c1ccc(C(=O)c2ccccc2)cc1
inactive: [1] 84% | [2] 86.9% | [3] 90.1% | [4] 98.4% | [5] 97.3% | [6] 82.3% | [7] 79.7% | [8] 84.9% | [9] 102% | [10] 85.8% | [11] 94.3% | [12] 76.8% | [13] 91% | [14] 99.7% | [15] 83.2% | [16] 98.7% | [17] 43.4% | [18] 91.1%

O=C(c1ccc(N2CCOCC2)cc1[N+](=O)[O-])N1CCOCC1
inactive: [1] 97.2% | [2] 97.9% | [3] 111% | [4] 94.8% | [5] 116% | [6] 94.3% | [7] 94% | [8] 102% | [9] 87.1% | [10] 114% | [11] 159% | [12] 103% | [13] 134% | [14] 110% | [16] 107% | [17] 43.9% | [18] 107%
active: [15] -38.9%

COc1cccc(C2=NN(C(C)=O)C(c3cc(OC)c(OC)c(OC)c3)C2)c1 (stereo not drawn)
inactive: [1] 52% | [2] 90.1% | [3] 77% | [4] 31.5% | [8] 30% | [9] 22.2% | [12] 65.9% | [13] 41.3% | [14] 38.6% | [15] 193% | [17] 48.3% | [18] 16.8%
active: [5] -0.923% | [6] -0.613% | [7] -38% | [11] 9.66% | [16] 7.59%

CC(=O)O[C@H]1CC[C@@]2(C)C(=CC[C@@H]3[C@@H]2CC[C@]2(C)C(c4cccnc4)=CC[C@@H]32)C1
inactive: [1] 66.6% | [2] 64.1% | [3] 95.6% | [4] 75.7% | [5] 68.2% | [6] 79.4% | [7] 38.3% | [8] 13.6% | [9] 81.8% | [10] 94.9% | [12] 72.6% | [13] 86.3% | [14] 76.4% | [15] 43.3% | [16] 28.7% | [18] 72.7%
